OTUD3 inh: inhibitors of human OTUD3 deubiquitinase; Q5T2D3; purified OTUD3, Ub-rhodamine fluorescence, 2 h; inhibition, % at 25 µM; 0.7% of 47,000 active; AID 1645858
UCHL1 inh: human UCHL1 deubiquitinase inhibition | inhibition, % at 20 µM | AID 1645859 | 0.2% of 47,000 active | purified UCHL1, Ub-rhodamine cleavage fluorescence | P09936
Target sequence (P09936 whole entry, looked up): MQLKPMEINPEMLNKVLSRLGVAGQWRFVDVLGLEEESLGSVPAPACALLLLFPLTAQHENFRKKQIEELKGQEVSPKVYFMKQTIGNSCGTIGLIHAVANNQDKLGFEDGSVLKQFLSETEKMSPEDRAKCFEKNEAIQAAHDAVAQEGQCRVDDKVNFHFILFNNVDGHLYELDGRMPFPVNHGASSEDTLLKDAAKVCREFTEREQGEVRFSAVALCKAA
USP8 block: blocks human USP8 ubiquitin-rhodamine cleavage; P40818; purified USP8, Ub-rhodamine cleavage fluorescence, 30 min; inhibition, % at 20 µM; 4.2% of 47,000 active; AID 1645853
USP7 inh: inhibitors of human USP7 deubiquitinase. purified USP7, Ub-rhodamine cleavage fluorescence. inhibition, % at 20 µM. 0.3% of 47,000 active
USP10 block: inhibitors of human USP10 deubiquitinase | Q14694 | purified USP10, Ub-rhodamine fluorescence, 60 min | inhibition, % at 20 µM | 1.1% of 47,000 active | AID 1645856
Numbers stand for hits; - = inactive; . = no result given. Most compounds without a hit are left out; they make up all but 4.9% or so of the library. Rule as the data show it: active = inhibition above about 30%; inactive = the rest.

SMILES | OTUD3 inh | UCHL1 inh | USP8 block | USP7 inh | USP10 block
O=C(Nc1nc(-c2ccccc2)ns1)c1ccc(F)cc1 | - | - | - | - | -
Cc1ccc(Cn2nc(C)cc2C(=O)Nc2cccc(C(F)(F)F)c2)cc1 | - | - | - | - | -
O=S1(=O)CCN(Cc2cccnc2)c2c(Oc3ccccc3F)nc(F)c(Cl)c21 | - | - | - | - | -
O=[N+]([O-])c1ccc(N2CCN(CC(O)c3ccc4c(c3)CCN4)CC2)cc1 (stereo unspecified) | - | - | - | - | -
O=C(NCc1ccc(F)cc1)c1cccc(Nc2nc3ccccc3n3cnnc23)c1 | 67 | - | - | - | 38
CCOC(=O)c1ccc(OCC2c3cc(OC)c(OC)cc3CCN2C(=O)C(C)Oc2ccccc2)cc1 (stereo unspecified) | - | - | 85 | - | -
O=C(/C=C/C=C/C=C/C1CCCCC1)NC1=C[C@@](O)(/C=C/C=C/C=C/C(=O)NC2=C(O)CCC2=O)[C@@H]2O[C@@H]2C1=O | 73 | 47 | - | 45 | -
N#Cc1ccccc1Cn1c(=O)n(CCCCC(=O)NCCc2ccccc2)c(=O)c2ccccc21 | 35.9 | - | - | - | -
Cc1cccc(-n2ncc(C(=O)N3CCc4ccccc43)c2-n2cccc2)c1 | - | - | - | - | -
CCC(C(=O)NCc1ccncc1)N(c1cccc(Cl)c1)S(C)(=O)=O (stereo unspecified) | 32 | - | - | - | -
O=C1c2[nH]nc(-c3ccccc3O)c2C(c2ccc(O)cc2)N1Cc1ccncc1 (stereo unspecified) | - | - | - | - | -
COc1ccc(S(=O)(=O)Nc2ccc3nc(C)sc3c2)cc1[N+](=O)[O-] | - | - | - | - | -
O=C1CN(C(=O)c2ccc3nc(-n4cccc4)sc3c2)CCN1 | - | - | - | - | -
O=S1(=O)Cc2cnc(NCC3CC3)nc2[C@H]2CN(Cc3ccccc3)C[C@H]21 | - | - | - | - | -
Cc1oc(-c2[nH]ncc2C(=O)N2CCCC2)cc1S(=O)(=O)NCc1ccccc1 | - | - | - | - | -
CC(C)c1ccc(C(C(=O)NC2CCCCC2)N(C(=O)c2cnccn2)c2cccc(F)c2)cc1 (stereo unspecified) | - | - | 30.4 | - | -
Cc1nn(-c2ccccc2)c2[nH]c(=O)c(CNCC3CCCO3)cc12 (stereo unspecified) | - | - | - | - | -
O=C(O)CNC(=O)c1ccc2nc(-n3cccc3)sc2c1 | - | - | - | - | -
Cc1nn(-c2ccccc2)c2c1C1(C(=O)Nc3ccccc31)N1C(=N2)Sc2ccccc21 (stereo unspecified) | - | - | - | 82.7 | -
CC(C)n1ncc2[nH]c(-c3ccc(N4CCN(CCCC(=O)O)CC4)cc3)nc21 | - | - | - | - | -
CC1[C@@H]2[C@@H](C(=O)N3CCOCC3)C[C@H](CN1Cc1ccc(O)cc1)N2C (stereo partly specified) | - | - | - | - | -
O=C(c1cccc(F)c1)N1C[C@@H]2OCCN(c3ncccn3)[C@@H]2C1 | - | - | - | - | -
CC(O)(CS(=O)(=O)Cc1ccccc1)C(=O)Nc1cccc(C(F)(F)F)c1 (stereo unspecified) | - | - | - | - | -
CCc1noc(-c2ccn3c(CC(=O)Nc4ccccc4)nnc3c2)n1 | - | - | - | - | -
O=C(Nc1cccc([N+](=O)[O-])c1)Nc1ccc2snnc2c1 | - | 68 | 95 | 84 | 56
SMILES | OTUD3 inh | UCHL1 inh | USP8 block | USP7 inh | USP10 block
CCc1cccc(CC)c1NC(=O)COC(=O)c1cc2cccc(OC)c2oc1=O | - | - | 62 | - | 33
CNc1cccc(-c2ccc3nnc(C)n3n2)c1 | - | - | - | - | -
COc1ccccc1-c1nc(-c2nnn(-c3ccccc3)c2-c2ccncc2)no1 | - | - | - | - | -
Cc1cccc(C(C)C)c1NC(=O)COC(=O)c1cc2ccccc2oc1=O | - | - | - | - | -
Nc1c(C(=O)c2ccco2)sc2c1c(=O)[nH]c(=O)n2Cc1ccc2c(c1)OCO2 | - | - | 54 | - | -
O=c1ccc(S(=O)(=O)N2CCCCCC2)cn1Cc1cccc(F)c1 | - | - | - | - | -
Cc1ccc2nc(-c3cccc(NC(=O)C(C)C)c3)[nH]c2c1 | - | - | 65 | - | -
O=C(Cn1c(=O)c2ccccc2n(CC(=O)Nc2cccc(F)c2)c1=O)NCCc1ccccc1 | - | - | - | - | 30.1
COc1ccc2c(c1)c(=O)c(S(=O)(=O)c1ccc(F)cc1)cn2Cc1cccc(F)c1 | - | - | - | - | 39
COc1cc(O)c2c(=O)c(-c3ccc(O)cc3)coc2c1 | - | - | 35 | - | -
COc1ccc(NS(=O)(=O)c2cc(NC(=O)/C=C/c3ccco3)ccc2N2CCCC2)cc1 | 44 | - | 76 | - | -
O=C(Cn1c(=O)c2sccc2n(Cc2ccc([N+](=O)[O-])cc2)c1=O)NCCc1ccccc1 | - | - | - | - | 38
COc1ccc(Nc2nnc(Cc3ccc(Cl)cc3)c(=O)[nH]2)cc1 | - | - | 92 | - | 39
O=C(c1cn(Cc2ccccc2)nc1-c1cccnc1)N1CCCc2ccccc21 | - | - | - | - | -
O=C(CCc1nnc2n(Cc3ccccc3)c(=O)c3ccccc3n12)NCc1ccc2c(c1)OCO2 | - | - | 39 | - | 44
COc1ccc(N(C)S(=O)(=O)c2cccc(C(=O)OC(C)C(=O)Nc3cccc(C(C)=O)c3)c2)cc1 (stereo unspecified) | - | - | - | - | -
COc1ccc(NCc2nnc(SCC(=O)Nc3cccc4ccccc34)n2C)cc1 | - | - | 45 | - | -
CCC(=O)Nc1nc2cc(NC(=O)Nc3ccccc3Cl)ccc2s1 | - | - | 33.5 | - | -
Cc1ccc2ccc3c(c2n1)OC(N)=C(C#N)C3c1ccncc1 (stereo unspecified) | - | - | 66 | - | -
CCc1c(C)nc2c(-c3ccccc3)c(Cc3ccccc3)[nH]n2c1=O | - | - | 62 | - | -
Cc1cc(C(=O)NC2(O)C(=O)c3ccccc3C2=O)n(C)n1 | - | 31 | 82 | - | 38
Cc1ccc(NC2c3ccccc3C(=O)N2c2ccccn2)cc1 (stereo unspecified) | - | - | - | - | -
O=C(CCn1c(=O)c2ccccc2n(CC(=O)OCc2ccccc2)c1=O)NCc1ccc2c(c1)OCO2 | - | - | - | - | 48
COc1cccc(C2C3=C(CC(C)(C)CC3=O)Nc3ccccc3N2C(=O)Nc2ccc(Cl)c(Cl)c2)c1 (stereo unspecified) | - | - | - | - | -
COc1ccccc1Nc1ncnc2c1nnn2C | - | - | - | - | -
CC(=O)c1cccc(-c2cnc3sc(NCC4CCOCC4)nn23)c1 | - | - | - | - | -
COc1cc(O)c2c(=O)cc(C)oc2c1CC=C(C)C | - | - | - | - | -
